HT1080 IDH1KD tx: toxicity to HT-1080 IDH1 knockdown cells (counter line). HT-1080 IDH1 knockdown viability, ATP luminescence, 48 h. 2% of 360,000 active. Potency, µM (top dose mostly 46.1 µM), inactives show at the top dose activity, negative = toxicity, actives largely listed as cytotoxic;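 note: potency is the fitted concentration of half-maximal effect; 0% = DMSO wells and -100% = cell-free medium wells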
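Luminescent ATP read-out (CellTiter-Glo, 10 min at room temperature) after 48 h compound exposure at 37 °C gave viability of IDH1-knockdown HT-1080 cells. Activity was normalised to DMSO and cell-free wells, then fitted as concentration-response curves.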
IL-1B inflam inh: inflammasome signaling inhibition, IL-1 beta readout; 4.7% of 360,000 active; THP-1 LPS/ATP IL-1B secretion, AlphaLISA, 16 h; active compounds read low; AID 743279; activity change, % at 57.5 µM; in the data active = activity change below about -50%; inconclusive = mostly about -30% to -49%
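Secreted IL-1B measured by AlphaLISA bead assay after 16 h compound exposure of THP-1 cells; compounds (final up to 57.5 uM) added 1 h before LPS (250 ng/mL) and ATP (1.25 mM) stimulation; lower signal means less secretion.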
uPA surface inh: blocks generation of uPA at the cell surface. cell surface uPA generation assay, qHTS. Potency, µM (titrated, usually from 38.3 µM), for inactives: at the top dose activity change, negative = inhibition, actives largely listed as inhibitors. 0.31% of 330,000 active. AID 540303; active = well fitted inhibition curve with a large enough effect; inconclusive = small, poorly fitted or top-dose-only effect; inactive = no such curve, though single readings can be large or run the other way; tested in mouse RAW 264.7 cells; note: potency is the fitted concentration of half-maximal effect; nearly all actives have a fitted effect of over 55% in size
HT1080NT lethal: kills 2HG-producing HT-1080-NT fibrosarcoma cells; 1.6% of 360,000 active; Potency, µM (top dose mostly 46.1 µM), without a hit: at the highest dose activity, negative = less viability, actives largely listed as cytotoxic; HT-1080-NT fibrosarcoma viability, CellTiter-Glo ATP luminescence, 48 h; AID 686970;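 note: NT is the 2HG producing partner of a matched IDH1 knockdown line; potency is the fitted concentration of half-maximal effect; 0% = DMSO-treated cells and -100% = media-only wells without cells; nearly all actives have a fitted effect of over 55% in size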
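Luminescent CellTiter-Glo readout after 48 hours of compound exposure at 37 degrees C defined viability of HT-1080-NT cells. Activity was normalized to DMSO wells and cell-free media wells; concentration-response curves were fitted and assigned curve classes.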
TDP1 cell noCPT: qHTS for Inhibitors of human tyrosyl-DNA phosphodiesterase 1 (TDP1): qHTS in cells in absence of CPT; Potency, µM (doses to about 46.2 µM), without a hit: at the highest dose activity change, negative = growth inhibition, actives largely listed as inhibitors; AID 686978, 2013; 15% of 420,000 active; DT40 Tdp1-/- hTDP1 cells, no CPT, ATP luminescence, 48 h; note: potency is the fitted concentration of half-maximal effect; nearly all actives have a fitted effect of over 55% in size
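Camptothecin absent (DMSO only). Human TDP1-complemented DT40 knockout cells, 400 cells/well, 37 °C for minimum 48 hr; ATP measured via CellTiter-Glo, 30 min dark incubation, luminescence.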
TDP1 cell CPT: growth inhibition of DT40 Tdp1-/-;hTDP1 cells with camptothecin (screen for TDP1 inhibitors). chicken DT40 Tdp1-/-;hTDP1 cells + 20 nM CPT, ATP luminescence, 48 h. Potency, µM (titrated, usually from 46.2 µM), for the others: top-dose activity change, negative = growth inhibition, actives largely listed as inhibitors. 12% of 420,000 active. AID 686979; note: potency is the fitted concentration of half-maximal effect; nearly all actives have a fitted effect of over 55% in size
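Chicken DT40 Tdp1-/- cells complemented with human TDP1, 400 cells/well, exposed to compounds plus 20 nM camptothecin for at least 48 h at 37 C; viability read as ATP content by CellTiter-Glo luminescence.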
An asterisk follows results filed as active; [ ] = dose if it differs, or a comment. Shown are actives, neighbours in structure and some others; about 19% of the full set was active somewhere. Unless noted, calls come from the whole dose curve; as a rule, active = well fitted curve in the direction sought with a large enough effect; inconclusive = small, poorly fitted or top-dose-only effect, or another doubt; inactive = no such curve, though single readings can be large; an effect the other way counts as inactive or inconclusive. Unless noted, % is set by controls: 0 for no effect and ±100 for the full control effect.

Results for COc1ccc(NC(=O)CN(C)C(=O)CCc2c[nH]c3ccccc23)cc1 ?
HT1080 IDH1KD tx: 0%; IL-1B inflam inh: 7; uPA surface inh: -27%; HT1080NT lethal: -14%; TDP1 cell noCPT: -14%; TDP1 cell CPT: 9%

How did COc1ccc(CCNc2ncnc3cc(OC)c(OC)cc23)cc1OC do in these assays?
HT1080 IDH1KD tx: -22%; IL-1B inflam inh: -73*; uPA surface inh: -10%; HT1080NT lethal: -24%; TDP1 cell noCPT: 6.5µM*; TDP1 cell CPT: 3.7µM*

How did CCOC(=O)c1c(NC(=O)/C=C/c2ccc(C)cc2)sc2c1CCCC2 do in these assays?
TDP1 cell noCPT: -3%; TDP1 cell CPT: 17%

What do the screens show for `COc1cc(OC)cc(-n2nnnc2SCC(=O)N2CCCC2)c1`?
HT1080 IDH1KD tx: 8%; IL-1B inflam inh: 6; uPA surface inh: 4%; HT1080NT lethal: 10%; TDP1 cell noCPT: -28%; TDP1 cell CPT: -4%

What do the screens show for `CSc1ncccc1C(=O)Nc1nc2ccc(Oc3ccccc3)cc2s1`?
HT1080 IDH1KD tx: -9%; IL-1B inflam inh: -7; uPA surface inh: -9%; HT1080NT lethal: -21%; TDP1 cell noCPT: inconclusive; TDP1 cell CPT: 21µM*

How did CC(C)Oc1ccc(F)cc1-c1cc(C(=O)NCc2ccc(F)cc2)[nH]n1 do in these assays?
HT1080 IDH1KD tx: 0%; IL-1B inflam inh: -8; HT1080NT lethal: -24%; TDP1 cell noCPT: inconclusive; TDP1 cell CPT: 26µM*

How did COc1ccccc1CC(=O)N1CCCC(CCC(=O)NCc2ccccc2F)C1 (stereo not drawn) do in these assays?
HT1080 IDH1KD tx: -5%; IL-1B inflam inh: 16; uPA surface inh: -9%; HT1080NT lethal: -1%; TDP1 cell noCPT: -26%; TDP1 cell CPT: inconclusive

How did CCN1CCN(c2cc(C)c3cc(NC(=O)c4cc(OC)cc(OC)c4)ccc3n2)CC1 do in these assays?
HT1080 IDH1KD tx: inconclusive; IL-1B inflam inh: inconclusive; uPA surface inh: -11%; HT1080NT lethal: inconclusive; TDP1 cell noCPT: 16µM*; TDP1 cell CPT: inconclusive

Results for COc1cc(OC)c(NS(=O)(=O)c2cc(-c3cnc(C)o3)ccc2OC)cc1Cl ?
TDP1 cell noCPT: 13µM*; TDP1 cell CPT: 21µM*

How did Cc1c(Cl)cccc1NC(=O)c1oc2ccc(S(=O)(=O)N3CCCCCC3)cc2c1C do in these assays?
TDP1 cell noCPT: 8.2µM*; TDP1 cell CPT: inconclusive

How did CN(C)S(=O)(=O)c1ccc(NC(=O)COc2cccc3c2OC(C)(C)C3)cc1 do in these assays?
HT1080 IDH1KD tx: -2%; IL-1B inflam inh: -9; uPA surface inh: -5%; HT1080NT lethal: 2%; TDP1 cell noCPT: inconclusive; TDP1 cell CPT: 21µM*

What do the screens show for `Cc1cccc(C(=O)Oc2c(Sc3ccccc3)c(C)nn2C(C)(C)C)c1`?
TDP1 cell noCPT: 23µM*; TDP1 cell CPT: inconclusive

What do the screens show for `Cc1ccc(NC(=S)N2CCC(c3nc4ccccc4s3)CC2)cc1C`?
HT1080 IDH1KD tx: -29%[9.24 µM]; IL-1B inflam inh: -65*; uPA surface inh: -7%; HT1080NT lethal: inconclusive; TDP1 cell noCPT: inconclusive; TDP1 cell CPT: inconclusive

How did COc1cc(NC(=O)C(Cc2ccccc2)NS(=O)(=O)c2cccc3nsnc23)cc(OC)c1 (stereo not drawn) do in these assays?
TDP1 cell noCPT: 16µM*; TDP1 cell CPT: 16µM*

How did Clc1cc(Br)ccc1OCCN1CCOCC1 do in these assays?
HT1080 IDH1KD tx: 2%; IL-1B inflam inh: -14; uPA surface inh: 0%; HT1080NT lethal: 7%; TDP1 cell noCPT: -2%; TDP1 cell CPT: 1%

What do the screens show for `CCOc1ccc(C(=O)Nc2ccc3nc(N4CCN(CC)CC4)cc(C)c3c2)cc1`?
HT1080 IDH1KD tx: -7%; IL-1B inflam inh: inconclusive; uPA surface inh: 4%; HT1080NT lethal: -2%; TDP1 cell noCPT: 26µM*; TDP1 cell CPT: inconclusive

What do the screens show for `C=C[C@]1(C)C[C@@H](OC(=O)CSCCN(CC)CC)[C@]2(C)C(C)CC[C@]3(CCC(=O)[C@H]32)[C@@H](C)[C@@H]1O` (stereo partly drawn)?
HT1080 IDH1KD tx: -28%; IL-1B inflam inh: -16; uPA surface inh: -18%; HT1080NT lethal: -6%; TDP1 cell noCPT: 8.2µM*; TDP1 cell CPT: 8.2µM*

What do the screens show for `c1cncc(N=c2scc(-c3cccc4ccccc34)n2CCCn2ccnc2)c1`?
HT1080 IDH1KD tx: -24%; IL-1B inflam inh: -4; uPA surface inh: 2%; HT1080NT lethal: inconclusive; TDP1 cell noCPT: inconclusive; TDP1 cell CPT: inconclusive

How did O=C(NC1CCCCC1)C(c1ccccc1)N(C(=O)c1csnn1)C1CCCC1 (stereo not drawn) do in these assays?
HT1080 IDH1KD tx: 1%; IL-1B inflam inh: -9; uPA surface inh: 7%; HT1080NT lethal: 1%; TDP1 cell noCPT: inconclusive; TDP1 cell CPT: -24%

How did CCN(CC)S(=O)(=O)c1cccc(S(=O)(=O)c2cccc(S(=O)(=O)N(CC)CC)c2)c1 do in these assays?
HT1080 IDH1KD tx: inconclusive; IL-1B inflam inh: -23; HT1080NT lethal: 0%[9.24 µM]; TDP1 cell noCPT: 18µM*; TDP1 cell CPT: 21µM*

How did Cc1ccsc1C(=O)N1CCC1(C)C(=O)NCCC#N (stereo not drawn) do in these assays?
HT1080 IDH1KD tx: 18%; IL-1B inflam inh: 15; HT1080NT lethal: 21%; TDP1 cell noCPT: -9%; TDP1 cell CPT: 1%

Results for O=C1C(Cc2ccccc2)Nc2ncnc(N3CCN(c4ccccc4)CC3)c2N1Cc1ccc(Cl)cc1 (stereo not drawn) ?
HT1080 IDH1KD tx: -8%; IL-1B inflam inh: -56*; uPA surface inh: -22%; HT1080NT lethal: -10%; TDP1 cell noCPT: 18µM*; TDP1 cell CPT: inconclusive

What do the screens show for `OCCC1CN(Cc2cccc(-n3cccn3)c2)CCN1Cc1ccccc1` (stereo not drawn)?
HT1080 IDH1KD tx: -2%; IL-1B inflam inh: -11; uPA surface inh: -10%; HT1080NT lethal: -1%; TDP1 cell noCPT: -29%; TDP1 cell CPT: -18%

How did COc1ccc(CN2C[C@H](Sc3nc4ccccc4[nH]3)C[C@H]2C(=O)N2CCCN(C)CC2)cc1C do in these assays?
TDP1 cell noCPT: -16%; TDP1 cell CPT: 3%[9.04 µM]

Screens deposited in PubChem BioAssay by National Center for Advancing Translational Sciences (NCATS).
